3T3 cytotox = kills NIH 3T3 cells | Potency, µM (highest dose often 96.7 µM), for the others: at the top dose activity change, negative = cytotoxicity, most hits filed as inhibitors | actives 4.3% (n = 94,000) | NIH 3T3 viability, CellTiter-Glo ATP luminescence, 48-72 h; note: nearly all actives have a fitted effect of over 55% in size
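First NIH 3T3 cells are plated at 400 cells/well; next compound is pinned in; then plates incubate 48 or 72 hr at 37 °C; finally CellTiter-Glo is added and luminescence read after 10 min.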
GPT2 inh = GPT2 alanine aminotransferase inhibition. Q8TD30. Recombinant GPT2, coupled pyruvate oxidase/HRP Amplex Red fluorescence. Potency, µM (titrated, usually from 57.7 µM), inactives show at the highest dose activity change, negative = inhibition, most hits filed as inhibitors. actives 0.25% (n = 100,000); note: nearly all actives have a fitted effect of over 60% in size
Target sequence (Q8TD30 whole entry, looked up): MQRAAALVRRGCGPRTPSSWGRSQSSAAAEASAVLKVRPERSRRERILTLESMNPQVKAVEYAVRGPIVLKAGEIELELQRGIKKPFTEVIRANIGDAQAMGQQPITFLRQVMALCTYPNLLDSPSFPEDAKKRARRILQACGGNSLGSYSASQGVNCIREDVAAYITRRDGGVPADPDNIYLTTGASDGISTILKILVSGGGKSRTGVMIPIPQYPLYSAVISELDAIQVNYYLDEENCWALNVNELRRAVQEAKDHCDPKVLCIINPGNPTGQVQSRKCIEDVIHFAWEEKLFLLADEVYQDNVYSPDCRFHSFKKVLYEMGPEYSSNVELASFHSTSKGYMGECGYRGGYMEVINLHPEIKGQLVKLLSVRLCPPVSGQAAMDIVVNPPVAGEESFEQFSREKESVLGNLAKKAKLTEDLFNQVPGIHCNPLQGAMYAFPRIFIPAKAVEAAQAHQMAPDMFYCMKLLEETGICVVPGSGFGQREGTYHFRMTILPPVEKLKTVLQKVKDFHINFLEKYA
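Recombinant GPT2 (10ng/uL) with 250uM a-KG and 2mM L-alanine, 30 min at room temperature, in HEPES pH 7.5 buffer. Pyruvate detected by pyruvate oxidase/HRP/Amplex Red fluorescence after 30 min in the dark; AOA (50uM) as positive control.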
NPR1 antag = antagonists of human natriuretic peptide receptor Npr1; P16066; HEK293 hNpr1 GloSensor cGMP, ANP-stimulated luminescence; Potency, µM (titrated, usually from 46.3 µM), for the others: at the highest dose activity change, negative = inhibition, most hits filed as inhibitors; actives 1.6% (n = 76,000); AID 1347048; calls by dose curve; note: nearly all actives have a fitted effect of over 60% in size
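HEK293 cells stably expressing human Npr1 and cGMP GloSensor pGS-40F, loaded 2 h with 2% GloSensor reagent, given compound 30 min at room temperature. Luminescence read before and 20 min after 0.1 nM hNppA.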
HEK293 tox = HEK 293 cell cytotoxicity | HEK 293 viability, ATP luminescence (CellTiter-Glo), 48-72 h | Potency, µM (doses to about 115 µM), for the others: top-dose activity change, negative = cytotoxicity, usual class: inhibitors | actives 6.6% (n = 94,000); note: nearly all actives have a fitted effect of over 60% in size
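Viability of HEK 293 cells, plated at 250 cells/well, was judged by cellular ATP after compound treatment for 48 or 72 hr. Luminescence was imaged 10 min after CellTiter-Glo addition at room temperature.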
Luciferase inh = inhibitors of firefly (Photinus pyralis) luciferase. P08659. Potency, µM (series often up to 115 µM), actives largely listed as inhibitors. actives 2.5% (n = 76,000). purified P. pyralis luciferase, luminescence, biochemical; note: nearly all actives have a fitted effect of over 65% in size
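FLuc 10nM, D-luciferin 10uM, ATP 10uM, Mg acetate 10mM, Tris acetate pH 7.5, Tween/BSA; cpd qHTS; enzyme added last; CCD luminescence.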
* marks the source's active call; other numbers are inactive results; i = inactive; u = inconclusive; x = no result shown; [ ] = remark or other dose. Rows were chosen to be rich in hits. Some 10% of all compounds tested hit in one or more screens of this group. Unless noted, calls come from the whole dose curve; as a rule, active = well fitted curve in the direction sought with a large enough effect; inconclusive = small, poorly fitted or top-dose-only effect, or another doubt; inactive = no such curve, though single readings can be large; an effect the other way counts as inactive or inconclusive. % is set by controls: 0 for no effect and ±100 for the full control effect; potency is the fitted concentration of half-maximal effect.

SMILES	3T3 cytotox	GPT2 inh	NPR1 antag	HEK293 tox	Luciferase inh
COc1ncccc1C(=O)N1CCC(CCC(=O)N2CCC(Cc3ccccc3)CC2)CC1	u	i	u	35µM*	i
COc1ccc(-c2cc(-c3ccncc3)c3cncn3c2)cc1OC	25µM*	-19%[88.5 µM]	1%[70.6 µM]	u	i
CC(C)(N)C(=O)N1CCN(c2nc(-c3ccccc3)nc3c2CCC3)CC1	u	-7%	-1%	50µM*	i
COc1cccc(-c2c(C(=O)NCC(C)C)nc3sccn23)c1	-22%[138 µM]	i	x	-6%[172 µM]	x
Cn1ncc2c(C(=O)N3CCN(Cc4ccccc4)CC3)cc(-c3ccccc3F)nc21	u	x	x	40µM*	x
CC(C)c1ccc(CN2CCC3OCCN(c4ccccc4)C(=O)C3C2)cc1 (centres undefined)	u	-18%[88.5 µM]	-17%[70.6 µM]	u	i
CCOc1cc(C(=O)N2CCN(c3cc(-c4ccc(Cl)cc4)[nH]n3)CC2)cc(OCC)c1OCC	32µM*	i	-5%	35µM*	i
O=C(NCc1ccccn1)c1cn2cc(-c3ccc(C(F)(F)F)cc3)sc2n1	-27%	i	x	-20%	x
CN(C)CCNC(=O)c1nc(-c2ccc(N3CCN(C)CC3)cc2)cc2c1ccn2C	7.9µM*	i	-1%[70.6 µM]	u	u
CC(=O)N1CCC(C(=O)N2CCC(c3nc4ncccc4[nH]3)CC2)CC1	-6%	5%	x	0%	x
C=CCN1C[C@H]2COc3ccccc3[C@H]2N(C(=O)CC(C)(C)C)CCC1=O	u	x	x	-11%	x
O=C(Nc1ccc(Cl)cc1)N1CCC(C(=O)N2CCC(c3nc4ncccc4[nH]3)CC2)C1 (centres undefined)	u	-5%	x	3%	x
O=C(Cc1ccc(F)cc1)N1CCC2(CC1)CCN(Cc1cccs1)c1ccccc1O2	-23%	-6%	-4%	-18%	i
Clc1ccc(-c2cnc([C@@H]3COCCN3Cc3cnc4ccccc4c3)[nH]2)s1	u	-9%[88.5 µM]	u	89µM*	i
Cc1ccc(-c2cc3c(=O)n(CCNC(=O)Cc4ccsc4)ccn3n2)cc1C	u	-6%	-16%	u	5µM*
CC(=O)N1CCN(c2ccc3nnc(C)n3n2)CC1	-11%[138 µM]	x	x	i	x
c1cncc(-c2cc(-c3cccc(N4CCOCC4)c3)cn3cncc23)c1	u	-2%[88.5 µM]	-10%[70.6 µM]	u	i
O=C1NC(=NC2CCCCC2)C2(CCN(CC3CCCCC3)C2)N1c1cc(F)cc(F)c1 (centres undefined)	32µM*	i	x	32µM*	x
O=C(Nc1cccc(Cl)c1)C1CCc2sc(C(=O)N3CCCC3)cc2C1 (centres undefined)	28µM*	i	u	40µM*	i
CC(=O)Nc1ccc(C2(C(=O)N(C)Cc3ccccc3)CCCCC2)cc1	u	i	2%	50µM*	i
O=C(Nc1ccc(Cl)cc1)NC1CCCN(c2ccc3nnc(C4CC4)n3n2)C1 (centres undefined)	-13%	x	x	u	x
CNC(=O)[C@@H]1C[C@H](Oc2ccccc2)CN1C(=O)c1cc(-c2ccc(C)cc2)n[nH]1	-12%	-8%	-2%	u	i
O=C(NC1CCCC1)c1csc(N2CCN(c3cccc(Cl)c3)CC2)n1	u	1%	-19%	35µM*	i
CSc1ccc(-c2cccc(C(=O)NCCNC(=O)C3CCCC3)c2)cc1	-23%	i	x	-29%	x
CC1CCCN1C(=O)c1cn2cc(-c3cccc(Cl)c3)n(CC3CC3)c(=O)c2n1 (centres undefined)	25µM*	2%	-9%	u	i
SMILES	3T3 cytotox	GPT2 inh	NPR1 antag	HEK293 tox	Luciferase inh
Cc1ccsc1[C@@H]1CCN(Cc2cccn2-c2cccnc2)C[C@H]1O	u	u	-1%	u	i
O=C(c1cccc2[nH]ccc12)N1CCC(n2cc(-c3nc(-c4ccccc4)no3)nn2)CC1	u	0%	u	28µM*	i
Cc1noc(C)c1-c1cc2cc(CN(C)C)oc2c(NCCc2ccccc2)n1	45µM*	u	-4%[70.6 µM]	56µM*	i
CCn1cc(S(=O)(=O)N2CCC(F)(c3nc(-c4ccncc4)no3)CC2)cn1	u	-4%	x	45µM*	x
CC(C)CNC(=O)N1CCCCC1c1nc(CCOc2ccc(F)cc2)no1 (centres undefined)	u	i	-24%	u	i
O=C(Nc1ccc(F)cc1)c1cccn2nccc12	-15%[138 µM]	1%[88.5 µM]	-21%[70.6 µM]	i	u
CC1(C(=O)NCc2ccncc2)CN(Cc2ccccc2)Cc2ccc(N3CCOCC3)nc21 (centres undefined)	u	4%	-6%	-19%	i
CCN1CCN(C(=O)c2ccc(-c3nnc4ccc(NC(=O)C5CCC5)cn34)cc2)CC1	-5%	i	3%	u	u
Clc1ccc(Nc2cnc3ccc(-c4ccccc4)nn23)nc1	u	i	u	u	i
CC1CCN(c2ccc(CNC(=O)C3CCCN(Cc4ccncc4)CCC(=O)NCC3)cc2)CC1 (centres undefined)	u	-8%	1%	u	i
CCCc1nnc(C[C@@H]2C[C@@H](C(C)C)[C@H](CN3CCN(C(C)=O)CC3)C=C2C)o1	-12%[174 µM]	-2%[88.5 µM]	-6%[70.6 µM]	100µM*	i
Fc1ccc(-c2cc(-c3cn[nH]c3)c3cncn3c2)cc1	45µM*	-19%[88.5 µM]	-15%[70.6 µM]	u	i
O=C(C1CCC1)N1CCC(OCc2ccccc2)C1 (centres undefined)	-2%	1%	x	5%	x
O=C(c1cnc2n[nH]c(-c3ccccc3)c2n1)N1CCOCC1	u	3%[88.5 µM]	-11%[70.6 µM]	u	i
Cc1ccccc1-c1noc(CNCc2nc3ccc(Cl)cc3[nH]2)n1	u	-9%	-3%	79µM*	i

Screening results deposited in PubChem by National Center for Advancing Translational Sciences (NCATS).
